This passage reports Potency results from PubChem BioAssay (Tox21).

Where “and” joins values, the source holds several entries; their conditions need not be identical. Equal entries are not always repeated. Results filed as inconclusive are left out. A call without a number means that no potency is given here. More than one record can exist for a structure, and the calls need not agree. Calls of active or inactive are those of the source. The call rests on the fitted dose curve; in most records, active means well fitted cell-killing curve with a large enough effect in the repeat runs (not every such curve was filed as active); inconclusive means weak or mixed curves, or effect the other way; inactive means no such curve, though single readings can be large or run the other way.
Potency means the concentration at half of the fitted maximal effect.

The assay can be described thus: qHTS assay to identify small molecule antagonists of the farnesoid-X-receptor (FXR) signaling pathway - cell viability counter screen (AID 743221). Further: nearly all actives have a fitted effect of over 50% in size. Conditions: FXR-bla HEK293T viability, CellTiter-Glo luminescence, 16 h; series mostly up to 62.6 µM. The text has this: National Center for Advancing Translational Sciences [NCATS]
NIH Chemical Genomics Center [NCGC]
U.S. Environmental Protection Agency [EPA]
National Institutes of Environmental Health Sciences [NIEHS]
National Toxicology Program [NTP]
U.S. Food and Drug Administration [FDA]
The farnesoid-X-receptor (FXR), a nuclear hormone receptor, is highly expressed in liver, intestine, kidney and adrenal cortex. Natural ligands of FXR are the bile acids (Cholic acid, Chenodeoxy cholic acid etc). FXR is an important regulator of diverse metabolic pathways, including the bile acid homeostasis, lipid and glucose metabolisms. FXR regulates the expression of target genes by binding either as a monomer or as a heterodimer with the retinoid X receptor (RXR). Numerous studies have reported that FXR exerts protective function during cholestasis, diabetes, liver regeneration, and cancer. To identify compounds that inhibit FXR signaling, GeneBLAzer FXR-UAS-bla HEK 293T cell line (Invitrogen, Carlsbad, CA) containing a beta-lactamase reporter gene under the control of a UAS response element was used to screen the Tox21 10K compound library. The cytotoxicity of the Tox21 compound library against the FXR-bla cell line was tested in parallel by measuring the cell viability using CellTiter-Glo assay in the same wells.
Tox21 Assay Protocol Summary:
FXR-bla cells were dispensed at 5000 cells/5uL/well in 1536-well black wall/clear bottom plates using a Multidrop Combi (Thermo Fisher Scientific, Waltham, MA) dispenser. After the assay plates were incubated at 37 C and 5% CO2 for 5 h, 23 nL of compounds dissolved in DMSO, positive controls or DMSO only was transferred to the assay plate by a Pintool station (Kalypsys, San Diego, CA), followed by addition of 1 uL Chenodeoxycholic acid (50 uM, final concentration in the wells). The assay plates were incubated at 37C for 16 h. After 1 uL of LiveBLAzerTM B/G FRET substrate was added using a Bioraptr Flying Reagent Dispenser (FRD) workstation (Beckman Coulter, Indianapolis, IN), the plates were incubated at room temperature for 2 h, and fluorescence intensity was measured by an Envision plate reader (PerkinElmer, Shelton, CT). For cell viability readout that measures cytotoxicity, 4uL/well of CellTiter-Glo reagent was added into the assay plates using a Bioraptr FRD. After 30 min incubation at room temperature, the luminescence intensity in the plates was measured using a ViewLux plate reader (PerkinElmer).
Turning to `CNc1ccc([N+](=O)[O-])cc1`, the Potency entry was “inactive”.

On to `CCCCOC(=O)CC`, for which the Potency result is “inactive”.

In the case of `Cc1c(C)c2c(c(C)c1OC(=O)c1cccnc1)CC[C@@](C)(CCC[C@H](C)CCC[C@H](C)CCCC(C)C)O2`, the Potency result was “inactive”.

On to `C[Si](Cl)(c1ccccc1)c1ccccc1`, for which the Potency result is “inactive”.

For the molecule `O=C(O)c1cc(O)c2ccccc2c1O`, the Potency entry was “inactive”.

As to `S=c1nccc[nH]1`, the Potency result is “inactive”.

In the case of `CCCCCCCCCCCCCCCC[N+](C)(C)CC`, the Potency was 43.8 µM (active) and 29.8 µM (active).

As for `CN1CCC[C@@H]1CCO[C@](C)(c1ccccc1)c1ccc(Cl)cc1`, the Potency is 29.8 µM (active).

Regarding `CC(CCc1ccccc1)NCC(O)c1ccc(O)c(C(N)=O)c1` (stereo not given), the Potency result is “inactive”.

As to `CCC(=O)C(=O)CC`, the Potency result is “inactive”.

Turning to `CC[N+](CC)(CC)CCOC(=O)C(C1CCCC1)C1CCCC1`, the Potency entry is “inactive”.

Take `Nc1ccc(C(=O)O)c(O)c1`: the Potency result is “inactive”.

Regarding `Cc1cc(C(C)(C)C)c(O)c(C)c1Cn1c(=O)n(Cc2c(C)cc(C(C)(C)C)c(O)c2C)c(=O)n(Cc2c(C)cc(C(C)(C)C)c(O)c2C)c1=O`, the Potency entry was “inactive”.

Turning to `CC1(C)CCC[C@]2(C)[C@H]3CCO[C@]3(C)CC[C@@H]12`, the Potency entry is “inactive”.

`COc1cccc2c1C(=O)c1c(O)c3c(c(O)c1C2=O)C[C@@](O)(C(C)=O)C[C@@H]3O[C@H]1C[C@H](N)[C@H](O)[C@H](C)O1`: the Potency was 55.3 µM (active) and inactive.

`CCCC1CCC(=O)CC1`: the Potency result was “inactive”.

For `CC/C=C\CCCCCO`, the Potency entry was “inactive”.

Regarding `O=S(=O)(O)c1ccccc1/C=C/c1ccc(-c2ccc(/C=C/c3ccccc3S(=O)(=O)O)cc2)cc1`, the Potency entry was “inactive”.

For the molecule `O=C(O)Cc1ccc2c(c1)C(=O)c1ccccc1CO2`, the Potency entry is “inactive”.

For `[Cl][Pt-2]([Cl])([Cl])[Cl]`, the Potency result was “inactive”.

For `CCC(COC(=O)CCS)(COC(=O)CCS)COC(=O)CCS`, the Potency entry was “inactive”.

`Nc1cc(Cl)c(O)c(Cl)c1`: the Potency result is “inactive”.

`CCC(CC)C(C)CCOC(C)=O` (stereo not given): the Potency entry was “inactive”.

`Cc1cccc(C)c1NC(=O)c1ccc(N)cc1`: the Potency entry was “inactive”.

Regarding `CCCCCCCCCCOC(=O)c1ccccc1C(=O)OCCCCCCCC`, the Potency entry is “inactive”.

`O=[N+]([O-])c1ccc(O)cc1C(F)(F)F`: the Potency result is “inactive”.

As for `O=C(/C=C/c1ccccc1)OC/C=C/c1ccccc1`, the Potency entry is “inactive”.

On to `CC1=CCC(=C(C)C)CC1`, for which the Potency result was “inactive”.

`CCCCCCC1CCCC(=O)O1` (stereo not given): the Potency entry was “inactive”.

Consider `c1ccsc1`, for which the Potency result is “inactive”.

On to `CCCCCc1ccc(Cl)cc1`, for which the Potency entry is “inactive”.

Consider `CC(C)(C)C1CCC(=O)CC1`, for which the Potency entry was “inactive”.

Take `Oc1cc(Cl)cc(Cl)c1Cl`: the Potency entry was “inactive”.

With `CCCCCCCCCCCCOCCOCCOCCOCCOCCOCCOCCOCCOCCO`, the Potency was 26.6 µM (active).

Consider `CCn1c2ccccc2c2cc([N+](=O)[O-])ccc21`, for which the Potency entry was “inactive”.

For `O=c1[nH]c(=O)n([C@H]2C[C@H](O)[C@@H](CO)O2)cc1F`, the Potency was 11.9 µM (active).

Turning to `CCO[C@@H]1O[C@H](C(COCc2ccccc2)OCc2ccccc2)[C@H](OCc2ccccc2)[C@H]1O` (stereo not given in full), the Potency was 13.3 µM (active).

Turning to `Cc1cc(C(C)(C)C)cc(C)c1CC1=NCCN1`, the Potency result was “inactive”.

For the molecule `CC(C)(C)c1csc(-c2cc3cc(OCc4ccccc4CC(=O)O)ccc3o2)n1`, the Potency entry is “inactive”.

For `CC(N=C(NC#N)Nc1ccncc1)C(C)(C)C` (stereo not given), the Potency entry is “inactive”.
